Reference: PubChem BioAssay (NCATS)
Inconclusive results are not listed. A call without a number means that no potency is given here. Calls of active or inactive are those of the source. The call rests on the fitted dose curve; in most records, active means well fitted inhibition curve with a large enough effect; inconclusive means small, poorly fitted or top-dose-only effect; inactive means flat fitted curve, though single readings scatter.

Test system: CRL-7250
Experiment: qHTS assay to identify novel small-molecules to repurpose for Merkel cell carcinoma treatment (AID 1296009); further: nearly all actives have a fitted effect of over 60% in size
Details: MCC and control cell lines, CellTiter-Glo viability, 72 h; series mostly up to 92 µM
Method in brief: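 Viability readout: ATP luminescence (CellTiter-Glo) after 72 hr drug exposure at 37 degree celsius. Dose-response format was 8 points for NPC and 11 points for MIPE; data normalized to in-plate controls.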

| SMILES | Potency | outcome |
| --- | --- | --- |
| COC(=O)c1cc(Br)cnc1N1CCC(NC2CCCCC2)C(O)C1 (stereo not given) | inactive | – |
| O=C(O)c1cc(-c2c(-c3ccccc3)nn3ccccc23)n[nH]c1=O | inactive | – |
| CC#C[C@@H](CC(=O)O)c1ccc(OCc2ccc(CN3CCC4(C=Cc5ccccc54)CC3)s2)cc1 | inactive | – |
| O=C(NCc1ccc(F)cc1)C(=O)c1c[nH]c2ccccc12 | inactive | – |
| CO[C@H]1c2cc(C(C)C)c(O)c(O)c2[C@@]23CCCC(C)(C)C2[C@@H]1OC3=O (stereo not given in full) | inactive | – |
| O=C(/C=C/c1ccccc1)OC[C@H]1O[C@@H](OC(=O)c2cc(O)c(O)c(O)c2)[C@H](O)[C@@H](O)[C@@H]1O | inactive | – |
| COc1c2c(c(C)c3c1C(=O)OC3)O[C@@]1(C)C[C@@H](O)[C@]34O[C@](OC)(CC[C@]3(C)[C@H]1C2)OC4(C)C | inactive | – |
| CC1CCC2(C(=O)O)CCC3(C)C(=CCC4C5(C)CCC(OC(=O)/C=C/c6ccccc6)C(C)(C)C5CCC43C)C2C1C (stereo not given) | inactive | – |
| C=C(COC(=O)CC(C)C)C1Cc2cc(C(C)=O)ccc2O1 (stereo not given) | inactive | – |
| C=C1CC23CC(=O)C4C(CO)(CO)CCCC4(C)C2CCC1C3 (stereo not given) | inactive | – |
| O=C(/C=C/c1ccccc1)O[C@@H]1[C@@H](CO)O[C@@](CO)(O[C@H]2O[C@H](CO)[C@@H](O)[C@H](O)[C@H]2O)[C@H]1O | inactive | – |
| CC(=O)N[C@H]1[C@H](O[C@H]2CC[C@@]3(C)C(CC[C@]4(C)C3CC=C3C5CC(C)(C)CC[C@]5(C(=O)O)[C@H](O[C@@H]5O[C@H](CO)[C@@H](O)[C@H](O)[C@H]5O)C[C@]34C)C2(C)C)O[C@H](CO[C@@H]2OC[C@H](O)[C@H](O)[C@H]2O[C@@H]2OC[C@@H](O)[C@H](O)[C@H]2O)[C@@H](O)[C@@H]1O (stereo not given in full) | – | inactive [at 9.27 µM] |
| O=c1[nH]ccc2nc(-c3ccc(CN4CCC(c5nc(-c6ccccn6)n[nH]5)CC4)cc3)c(-c3ccccc3)cc12 | inactive | – |
| CC[C@H](NC(=O)c1c(O)c(-c2ccccc2)nc2ccccc12)c1ccccc1 | inactive | – |
| Nc1nc2c(cnn2CCCc2ccc(O)cc2)c2nc(-c3ccco3)nn12 | inactive | – |
| Oc1ccc([C@H]2COc3cc(O)ccc3C2)cc1 | inactive | – |
| CC(C)=C1CC2C(CCC2(C)O)C(C)(O)CC1=O (stereo not given) | inactive | – |
| CC1=C(CC(=O)O)c2cc(F)ccc2C1=Cc1ccc(S(C)(=O)=O)cc1 | inactive | – |
| CC(=O)O[C@@H]1[C@@H](OC(=O)/C=C/c2ccccc2)[C@@H](OC(C)=O)[C@H](O[C@H]2[C@@H]3C=CO[C@@H](O[C@@H]4O[C@H](CO)[C@@H](O)[C@H](O)[C@H]4O)[C@@H]3[C@@]3(CO)O[C@@H]23)O[C@H]1C | inactive | – |
| Cn1nccc1-c1ccccc1Oc1ccc(S(=O)(=O)Nc2nccs2)cc1C#N | inactive | – |

| SMILES | Potency | outcome |
| --- | --- | --- |
| C=CC1(C)CC(OC(=O)/C(C)=C\COC(C)=O)C(C(=C)C(=O)O)C(O)C1C(=C)CO (stereo not given) | inactive | – |
| C=C1C(O)CC2C(C(=O)O)=COC(O[C@@H]3O[C@H](COC(=O)c4ccc(O)cc4)[C@@H](O)[C@H](O)[C@H]3O)C12 (stereo not given in full) | inactive | – |
| C=C1CCC[C@]2(C)C[C@]3(O)OC(=O)C(C)=C3C[C@@H]12 | inactive | – |
| CCCCCOC(=O)Nc1nc(=O)n(C2O[C@H](C)[C@@H](O)[C@H]2O)cc1F (stereo not given in full) | inactive | – |
| CC(=O)O[C@@H]1CC2C(C)(C)C(=O)C=C[C@]2(C)C2CC[C@@]3(C)[C@H](c4ccoc4)OC(=O)[C@H]4O[C@]43[C@@]21C (stereo not given in full) | inactive | – |
| COC(=O)C[C@H]1C(C)(C)[C@H](OC(=O)C(C)C)[C@@]2(O)C(=O)[C@]1(C)C1CC[C@]3(C)C(CC(=O)O[C@H]3c3ccoc3)[C@]13O[C@@H]32 (stereo not given in full) | inactive | – |
| CCCC(N[C@@H](C)C(=O)N1[C@H](C(=O)O)C[C@@H]2CCCC[C@@H]21)C(=O)OCC (stereo not given in full) | inactive | – |
| CC(O)C/C=C/C=C/C(=O)OC1C=C2COC(=O)C2(O)C2(C)CCCC(C)(C)C12 (stereo not given) | inactive | – |
| CC(F)(F)CN1CCOc2c(nn(-c3ccccc3Cl)c2-c2ccc(Cl)cc2)C1=O | inactive | – |
| O=S(=O)(NC1CCC(c2cc(F)ccc2F)(S(=O)(=O)c2ccc(Cl)cc2)CC1)C(F)(F)F (stereo not given) | inactive | – |
| O=C(NCc1ccc(OC(F)(F)F)cc1)C1c2ccccc2C(=O)N1C1CCOCC1 (stereo not given) | inactive | – |
| C=C[C@H]1CN2CC[C@H]1C[C@@H]2C(O)c1ccnc2ccc(OC)cc12 (stereo not given in full) | inactive | – |
| O=C(Nc1ccccc1Br)NC1CCN(c2ccc(C(F)(F)F)cn2)C1 (stereo not given) | inactive | – |
| CC(=O)c1ccc(O[C@@H]2OC[C@@H](O)[C@H](O)[C@H]2O[C@]2(CO)O[C@H](CO)[C@@H](O)[C@@H]2O)c(O)c1 | inactive | – |
| COc1cc([C@H]2OC[C@]3(OC(C)=O)[C@@H](c4ccc(O[C@@H]5O[C@H](CO)[C@@H](O)[C@H](O)[C@H]5O)c(OC)c4)OC[C@H]23)ccc1O | inactive | – |
| CC(=O)N(O)CCCCCN1C(=O)CCC1=O | inactive | – |
| C[C@@H]1CC[C@]2(C(=O)O[C@@H]3O[C@H](CO)[C@@H](O)[C@H](O)[C@H]3O)CC[C@]3(C)C(=CCC4[C@@]5(C)C[C@@H](O)[C@H](O)[C@@](C)(C(=O)O[C@H]6[C@H](O)C[C@@]7(C)C(CC[C@]8(C)C7CC=C7[C@H]9[C@](C(=O)O[C@@H]%10O[C@H](CO)[C@@H](O)[C@H](O)[C@H]%10O)(CC[C@@H](C)[C@@]9(C)O)CC[C@]78C)[C@@]6(CO)C(=O)O)C5CC[C@]43C)[C@@H]2[C@]1(C)O (stereo not given in full) | – | inactive [at 9.27 µM] |
| COc1cnc(-n2cnc(C)n2)c2[nH]cc(C(=O)C(=O)N3CCN(C(=O)c4ccccc4)CC3)c12 | inactive | – |
| COC1CC(=O)C23C(=O)NC(CC(C)C)C2C(C)C(C)=CC3/C=C(\C)CCC1O (stereo not given) | inactive | – |
| C=C1CC2C3(C)C(O)CC(=O)C(C)(C)C3C(OC(C)=O)C(OC(C)=O)C2(C)C2C(=O)OC(C)(C(=O)OC)C(=O)C12C (stereo not given) | inactive | – |

| SMILES | Potency | outcome |
| --- | --- | --- |
| CC/C=C\CCO[C@@H]1O[C@H](CO[C@@H]2OC[C@H](O)[C@H](O)[C@H]2O)[C@@H](O)[C@H](O)[C@H]1O | inactive | – |
| Cc1occc(=O)c1O[C@@H]1O[C@H](CO[C@@H]2OC[C@](O)(CO)[C@H]2O)[C@@H](O)[C@H](O)[C@H]1O | inactive | – |
| COc1c(O)cc2c(c1O)C(=O)O[C@H](C)[C@H]2O | inactive | – |
| O=C(NCc1nc2ccccc2c(=O)n1-c1ccc(F)cc1)Nc1ccc(Cl)c(C(F)(F)F)c1 | inactive | – |
| CCCCC(=O)N1c2ccccc2NC2=C(C(=O)CCC2)C1c1ccccc1Cl (stereo not given) | inactive | – |
| Cc1cccc(NC(=O)CN2CCC(c3ccccn3)CC2)c1 | inactive | – |
| CC1(C)CCC[C@@]2(C)[C@H]1[C@H](O)C=C1COC(=O)[C@@]12O | inactive | – |
| CC1=C2C(=O)C=C(CO)C2[C@H]2OC(=O)[C@H](C)[C@@H]2[C@@H](OC(=O)Cc2ccc(O)cc2)C1 (stereo not given in full) | inactive | – |
| CC(C)C1CCC(CO)=CC1/C=C(\CO)C(=O)OCC1(O)CCC(C(C)C)C2C=C(C(=O)O)COC(=O)C21 (stereo not given) | inactive | – |
| CN1CCCC1Cc1c[nH]c2ccc(CCS(=O)(=O)c3ccccc3)cc12 (stereo not given) | inactive | – |
| CC1C(=O)CC2C3C(O)CC(C(=O)O)C12CC3(C)C (stereo not given) | inactive | – |
| CC1CCC2(NC1)OC1C(=O)C3C4CCC5CC(O[C@@H]6O[C@H](CO)[C@@H](O)[C@H](O)[C@H]6O[C@@H]6O[C@@H](C)[C@H](O)[C@@H](O)[C@H]6O)CCC5(C)C4CCC3(C)C1C2C (stereo not given in full) | inactive | – |
| O=C(O)CCc1cc2ccoc2cc1O[C@@H]1O[C@H](CO)[C@@H](O)[C@H](O)[C@H]1O | inactive | – |
| CC(C)(C)OC(=O)c1ncn2c1C(C)(C)Nc1ccccc1-2 | inactive | – |
| C=C(C(=O)O)[C@@H]1CC[C@H](C)[C@@H]2CC(=O)C(C)=C2C1 | inactive | – |
| O=C(O)/C=C/c1ccc(O)c(O[C@@H]2O[C@H](CO)[C@@H](O)[C@H](O)[C@H]2O)c1 | inactive | – |
| COc1cc(C2Oc3c(OC)cc(/C=C/C(=O)OC[C@H]4O[C@@H](OC(C)(C)C(=O)O)[C@H](O)[C@@H](O)[C@@H]4O)cc3C2CO)ccc1O (stereo not given in full) | inactive | – |
| COC(=O)C1=CO[C@@H](O[C@@H]2O[C@H](CO)[C@@H](O)[C@H](O)[C@H]2O)[C@H]2[C@@H]1CC(OC)O[C@@H]2C (stereo not given in full) | inactive | – |
| COc1c(C(C)C)c(O)c(O)c2c1C(OC)[C@H]1OC(=O)[C@@]23CCCC(C)(C)[C@H]13 (stereo not given in full) | inactive | – |
| COc1ccc(C2(O)c3c(ccc4c3OC(C)(CCC=C(C)C)C=C4)NC(=O)C2OC)cc1 (stereo not given) | inactive | – |
